Compound activity as filed in PubChem.
SARS PLpro yeast: SARS-CoV PLP inhibition in yeast; 0.19% of 330,000 active; AID 485353; Potency, µM (titrated, usually from 32.9 µM), without a hit: at the top dose activity, positive = growth rescue, hits mostly activators; S. cerevisiae expressing SARS-CoV PLpro, growth rescue; note: 0% is about no effect; nearly all actives have a fitted effect of over 55% in size
Pf growth 96h: P. falciparum growth inhibition at 96 hour, primary screen for plastid delayed-death inhibitors; Potency, µM (highest dose often 28.7 µM), for inactives: top-dose activity change, negative = inhibition, actives largely listed as inhibitors; P. falciparum luciferase reporter growth, 96 h; AID 504834; 6.9% of 320,000 active; active = well fitted inhibition curve with a large enough effect; inconclusive = small, poorly fitted or top-dose-only effect, or another doubt; inactive = no such curve, though single readings can be large or run the other way; note: % is set by controls: 0 for no effect and ±100 for the full control effect
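Two-generation exposure (96 h) targets delayed-death phenotype. Reporter parasites carrying integrated firefly luciferase, in red cells at 2% hematocrit and 0.05% parasitemia final, kept at 37 C, 5% CO2; luminescence loss indicates inhibition.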
Pf growth 48h: P. falciparum growth inhibition at 48 hours (one generation); P. falciparum luciferase growth in erythrocytes, 48 h; AID 504832; 5.9% of 310,000 active; Potency, µM (series often up to 28.7 µM), without a hit: top-dose activity change, negative = inhibition, actives largely listed as inhibitors; active = well fitted inhibition curve with a large enough effect; inconclusive = small, poorly fitted or top-dose-only effect, or another doubt; inactive = no such curve, though single readings can be large or run the other way; note: % is set by controls: 0 for no effect and ±100 for the full control effect
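In quantitative HTS format, infected erythrocytes bearing luciferase-reporter parasites were treated for a single generation at 37 C. Luminescence after adding detection reagent served as the growth measure.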
NS1 function inh: blocks influenza NS1 protein function | Potency, µM (doses to about 46.1 µM), inactives show at the top dose activity, positive = more growth | 0.4% of 270,000 active; note: actives are rising curves; nearly all actives have a fitted effect of over 50% in size
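Recovery from NS1-induced slow growth read by OD600 in budding yeast switched to galactose assay medium (pH 6.0, -URA) at 1:100 dilution. Compound 23 nl per well; the matching strain lacking NS1 serves as control.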
RE007 growth inh: less growth of the S. pombe RE007 Vpr strain; S. pombe RE007 Vpr strain, BacTiter-Glo ATP luminescence, 24 h; Potency, µM (highest dose often 92.2 µM), inactives show at the top dose activity change, negative = less growth, most hits filed as inhibitors; 0.21% of 360,000 active; active = well fitted falling curve with a large enough effect; inconclusive = small, poorly fitted or top-dose-only effect; inactive = no such curve, though single readings can be large or run the other way; note: % is set by controls: 0 for no effect and ±100 for the full control effect; nearly all actives have a fitted effect of over 50% in size
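Fission yeast RE007 carrying one integrated HIV-1 vpr copy, seeded at OD 0.01 in PMG+AL medium with 23 nL pinned compound. Grown 24 h at 30 degrees; viability read by BacTiter-Glo luminescence after 5 min.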
Numbers without * were called inactive; ? = inconclusive; nt = no result shown; [ ] = another dose, or the depositor's remark. This is a sample that favours compounds with a hit; in the whole collection about 9.5% have one here. Unless noted, calls come from the whole dose curve. Potency is the fitted concentration of half-maximal effect.

SMILES	SARS PLpro yeast	Pf growth 96h	Pf growth 48h	NS1 function inh	RE007 growth inh
Cc1c(Cl)ccc2c(C(=O)NC(C)c3ccncc3)cc(-c3ccncc3)nc12 (stereo unspecified)	0%	-2%	4.1µM*	0%	nt
CCc1noc(C)c1C(=O)Nc1nc(-c2cc(C)ccc2C)c(C)s1	-7%	10µM*	?	21%	6%
Cc1ccc(/C=C/c2onc(C)c2S(=O)(=O)N2CCC(C(=O)N3CCCCC3)CC2)cc1	1%	-13%	?	12%	-1%
O=C(O)c1cc(/C=C/c2ccc(N3CCOCC3)c([N+](=O)[O-])c2)nc2ccccc12	0%	88%	26%	?	-12%
Cc1ccccc1Nc1nc(Nc2ccccc2C)nc(SC2=NCCS2)n1	?	nt	10µM*	27%	0%
CCCN(CCC)C(=O)c1ccc2nc(-c3ccc(OC)c(OC)c3)c(-c3ccc(OC)c(OC)c3)nc2c1	1%	17%	7.4µM*	-7%	1%
NC(=O)c1ccc[n+]([C@H]2O[C@@H](COP(=O)([O-])OP(=O)(O)OC[C@H]3O[C@@H](n4cnc5c(N)ncnc54)[C@H](O)[C@@H]3O)[C@H](O)[C@@H]2O)c1	-4%	5%	0%	nt	5µM*
Cc1cc(C)n2nc(C(=O)OCC(=O)N(C)C3CCS(=O)(=O)C3)nc2n1 (stereo unspecified)	0%	-9%	-10%	nt	-11%
CCC(=O)NC(c1ccccc1)c1c(O)ccc2ccccc12 (stereo unspecified)	-4%	?	9.3µM*	-2%	-7%
Cc1nnc(N/N=C/c2ccc(-c3ccc(Br)cc3)o2)n1N	-14%	3.7µM*	?	nt	-30%
O=C(N/N=C/c1cccnc1)c1ccccc1OCc1ccc(Cl)cc1	-9%	-20%	?	-3%	nt
CCCCNC(=O)C1(C)CCCCN1C(=O)c1ccc(C#N)cc1 (stereo unspecified)	nt	nt	nt	nt	31%[18.4 µM]
COc1ccccc1-c1cc(C(F)(F)F)nc(S(=O)(=O)CCCC(=O)Nc2cc(C)on2)n1	3%	1.9µM*	-9%	2%	16%
CCOc1ccc(S(=O)(=O)Nc2cc(NS(=O)(=O)c3ccc(OCC)cc3)cc(C(=O)O)c2)cc1	1%	nt	nt	nt	1%
CCOC(=O)N1CCN(C(=O)CSCC(=O)Nc2nc(-c3ccc(-c4ccccc4)cc3)cs2)CC1	-4%	10µM*	?	21%	-9%
CCOC(=O)c1cccc(-n2c(C)nc3ccccc3c2=O)c1	-7%	9.3µM*	18%	-6%	-12%
Cc1[nH]n(-c2ccccc2)c(=O)c1/C=N/NC(=O)c1cccc(F)c1	8%	-5%	10µM*	-62%	15%
O=C(NCCc1ccccc1)C1CCCN(S(=O)(=O)c2cccc3nonc23)C1 (stereo unspecified)	3%	nt	nt	8%	26%
COC(=O)CC1N(S(=O)(=O)c2ccc(C)cc2)c2ccccc2C1(C(=O)OC)C(=O)OC (stereo unspecified)	nt	nt	nt	nt	-10%
CCNC(=O)c1cc2c(=O)n3cccc(C)c3nc2n(CCc2ccccc2)c1=N	1%	nt	1.7µM*	8%	-4%
N#Cc1ccc(CSc2nnc(-c3cccc(S(=O)(=O)N4CCCCC4)c3)o2)cc1	-4%	?	13µM*	-27%	-3%
O=CN1CCCN(Cc2nc(-c3cccc(Cl)c3)no2)CC1	0%	3%	87%	-3%	-2%
CC(=O)OC(C)[C@H]1CC[C@H]2[C@@H]3CC[C@H]4C[C@@H](OC(C)=O)CC[C@]4(C)C3=CC[C@]12C (stereo partly specified)	0%	57%	?	nt	1%
CC1Cc2ccccc2N1C(=O)COC(=O)c1c2c(nc3ccccc13)CCCCC2 (stereo unspecified)	-33%	13µM*	?	-3%	3%
CCc1nccn1-c1cc(C(C)(C)C)nc2c(-c3ccc(Cl)cc3)cnn12	?	13µM*	50%	10%	-19%
C[C@@]12CCC=C[C@H]1[C@H](c1ccc3ccccc3c1)N(Cc1ccccc1)C2=O	-14%	9.3µM*	?	-30%	11%
COc1ccc2oc(=O)c(C(=O)C[n+]3cccc(C)c3)cc2c1	0%	-2%	21%	12%	-18%
C[C@@H](NC(=O)c1nc[nH]c1C(=O)NCC(=O)OCc1ccccc1)c1ccccc1	8%	120%	36%	6%	5%
O=C1NC[C@H](CCCCN2C[C@H](Cc3ccccc3)N(CCC3CCCCC3)C(=O)C2=O)N(Cc2ccccc2)C1=O	nt	nt	nt	nt	-19%
COC(=O)C1=C(C(=O)OC)SC(=C2C(=S)C(C)(C)N(C(=O)CC(C)C)c3ccccc32)S1	15%	47%	nt	-4%	-12%
